The whole screen tested about 2,300 compounds, of which about 550 (24%) were called active. How the calls were made is not given here. Not all results are given here. Entries with a potency or affinity are not part of this list.
Test: Vero E6 cell cytotoxicity, dose response, cytotoxicity control for non-replicating M. tuberculosis project, secondary assay (AID 492998);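 further: 100% = vehicle-treated cells and 0% = background wells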
Details: series mostly up to 20 µM; viability: at the top concentration

Row | SMILES | viability
1 | Cc1cc(C(=O)NNc2cc(Cl)ccc2Cl)no1 | 94.2% (inactive)
2 | CC(C)(C)OC(=O)NCCC(=O)Oc1ccc2ccc(=O)oc2c1 | 93.9% (inactive)
3 | COC(=O)[C@@H](NC(=O)c1cc(COc2cncc(Cl)c2)on1)c1ccccc1 | 103% (inactive)
4 | Cc1ccc(NC(=O)CN(C)CC(=O)Nc2ccc(F)c(Cl)c2)cc1 | 101% (inactive)
5 | CCOC(=O)COc1cc([N+](=O)[O-])cc2cccnc12 | 104% (inactive)
6 | O=C1c2cccc3cc([N+](=O)[O-])cc(c23)C(=O)N1c1ccccc1O | 91.5% (inactive)
7 | O=[N+]([O-])c1cnc(Nc2ccc(Cl)cn2)c([N+](=O)[O-])c1 | 82.3% (inactive)
8 | NCCNc1ccc([N+](=O)[O-])c2cccnc12 | 96.2% (inactive)
9 | Fc1ccc(N2CCN(Cc3nnc(-c4ccccc4)o3)CC2)cc1 | 119% (inactive)
10 | Cc1occc1-c1nnc(-c2cc([N+](=O)[O-])cc([N+](=O)[O-])c2)o1 | 90.4% (inactive)
11 | S=C(Nc1ccc2c(c1)OCO2)Nc1ccc2c(c1)OCO2 | 83.2% (inactive)
12 | CCOC(=O)c1cc(-c2csc(COc3ccccc3)n2)on1 | 102% (inactive)
13 | CC(=O)N1CCC(=NNC(=O)c2cccs2)CC1 | 99.7% (inactive)
14 | NC1CCN(c2c(F)cc3c(=O)c(C(=O)O)cn(C4CC4)c3c2Cl)C1 (stereo not given) | 102% (inactive)
15 | Cc1ccc2cc3c(nc2c1)OCC3 | 99.3% (inactive)
16 | O=C(Nc1nccs1)c1cc2cc(Cl)ccc2oc1=O | 109% (inactive)
17 | O=C(NNc1ccc([N+](=O)[O-])cc1)C1CC2CCCC(C1)C2=O (stereo not given) | 101% (inactive)
18 | COCC(=O)Nc1ccccc1NC(C)=O | 94.4% (inactive)
19 | COC(=O)c1ccc(COC(=O)c2ccccn2)cc1 | 102% (inactive)
20 | CCOc1ccc(OCc2ccc(C(=O)OCc3ccccn3)o2)cc1 | 103% (inactive)

Row | SMILES | viability
21 | CCOc1cc(/C=N/NC(=O)c2ccccn2)ccc1OC(=O)c1cccs1 | 111% (inactive)
22 | O=C(OCc1ccc(Cl)c(Cl)c1)c1ccccn1 | 115% (inactive)
23 | Cc1ccccc1NC(=O)C1COc2ccccc2O1 (stereo not given) | 91.7% (inactive)
24 | O=C(OCc1ccccn1)c1ccc(COc2ccccc2Cl)o1 | 80.2% (inactive)
25 | Nc1ccc2cc(Br)ccc2c1 | 81.7% (inactive)
26 | N#CC(C(=O)NCc1ccco1)c1nc2ccccc2nc1N1CCOCC1 (stereo not given) | 89.9% (inactive)
27 | Cc1c([N+](=O)[O-])cnc(Sc2ccccc2)c1[N+](=O)[O-] | 77.3% (inactive)
28 | Nc1ncnc(Oc2cccc3cccnc23)c1[N+](=O)[O-] | 88.1% (inactive)
29 | O=C(NNC(=O)c1ccccc1F)c1ccc(-c2ccc(Cl)cc2)o1 | 100% (inactive)
30 | Cn1cccc1/C=N/NC(=O)c1ccco1 | 98% (inactive)
31 | C=CCNc1nc(C(=O)OCC(=O)c2cccc(Br)c2)cs1 | 101% (inactive)
32 | Cc1ccc(C(=O)CCNc2ccc(Br)cc2)o1 | 86.6% (inactive)
33 | COc1ccc(C(=O)CCNc2ccc(F)cc2)cc1 | 103% (inactive)
34 | O=C(CCNc1ccc(Cl)c(C(F)(F)F)c1)c1ccco1 | 76.2% (inactive)
35 | O=C(CCNc1cccc(Cl)c1)c1cccs1 | 84.5% (inactive)
36 | O=C(COC(=O)c1ccc(O)cc1O)c1ccc2c(c1)OCO2 | 110% (inactive)
37 | O=C(CCN1CCC(c2cccs2)=N1)c1cccs1 | 117% (inactive)
38 | C/C(=N\Nc1ccc(Cl)cc1)c1c(O)cc(C)oc1=O | 102% (inactive)
39 | Cc1ccc(N=Nc2c(C)[nH]n(C(N)=S)c2=O)cc1 | 85.3% (inactive)
40 | CSc1ccc(N=Nc2c(C)[nH]n(C)c2=O)cc1 | 97% (inactive)

Row | SMILES | viability
41 | Cn1nnnc1N=N/C(=N/Nc1ccccc1)c1ccccc1 | 80.9% (inactive)
42 | CC(NC(=O)c1cc2ccccc2oc1=O)c1ccccc1 (stereo not given) | 98.7% (inactive)
43 | CCCCOC(=O)c1ccc(NC(=O)C2CCCO2)cc1 (stereo not given) | 85.9% (inactive)
44 | O=C(COc1ccc2ccccc2c1)N/N=C/c1ccccn1 | 103% (inactive)
45 | Cc1cccc(OCC(=O)NNC(=O)c2cc3ccccc3oc2=O)c1 | 104% (inactive)
46 | O=C(COC(=O)CCC(=O)c1ccc(F)cc1)Nc1ccccc1 | 101% (inactive)
47 | CC(=O)OCCNc1cc(SCc2ccco2)c2nonc2c1[N+](=O)[O-] | 98.7% (inactive)
48 | CC(=O)OCCN(C)c1cc(SC(C)C)c2nonc2c1[N+](=O)[O-] | 101% (inactive)
49 | C/C(Cn1nnc([N+](=O)[O-])n1)=N\NC(=O)c1ccncc1 | 93.6% (inactive)
50 | Cc1nc(-c2ccc(C(F)(F)F)cc2)sc1C(=O)NN | 100% (inactive)
51 | Cc1cc(Cl)ccc1NNC(=O)c1cccs1 | 110% (inactive)
52 | COC(=O)COc1ccc2c(=O)c(-c3ccccc3OC)coc2c1 | 103% (inactive)
53 | Cc1ccnc(NC(=O)c2cc3ccccc3o2)c1 | 79.7% (inactive)
54 | Cc1n[nH]c(C)c1CCOc1ccc(C(C)C)cc1 | 84% (inactive)
55 | COc1cc(OC)cc(-c2nc3ccccc3c(=O)o2)c1 | 100% (inactive)
56 | CCCOC(=O)c1ccc(NC(=O)C2C3C=CC(O3)C2C(=O)O)cc1 (stereo not given) | 104% (inactive)
57 | CCCCCCNC(=O)c1ccc(Br)o1 | 91.2% (inactive)
58 | CC(=O)CCC1CC(c2ccc(Cl)cc2)=NO1 (stereo not given) | 110% (inactive)
59 | C=CC[n+]1ccn(-c2nc3ccccc3nc2[N-]S(=O)(=O)c2cccs2)c1 | 91.2% (inactive)
60 | Cc1cc(C)c2sc(NC(=O)C3=COCCO3)nc2c1 | 95.5% (inactive)

Reference: PubChem BioAssay AID492998 (Southern Research Specialized Biocontainment Screening …, 2010)
